Screening data (PubChem BioAssay)
Rows were chosen to be rich in hits. Some 2.9% of all compounds tested hit in one or more screens of this group.
dFosB act-1: activators of mouse delta FosB homodimer; activation, % at 25 µM; 340,000 compounds, 0.99% hits; AID 493131; P13346; purified delta FosB, TAMRA-CDK5 oligo fluorescence polarization; percent of positive-control signal above neutral wells;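 active = mean activation above about 17%, with every replicate also reaching it, limit read from the data, passing the limit was not always enough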
Target sequence (P13346 whole entry, looked up): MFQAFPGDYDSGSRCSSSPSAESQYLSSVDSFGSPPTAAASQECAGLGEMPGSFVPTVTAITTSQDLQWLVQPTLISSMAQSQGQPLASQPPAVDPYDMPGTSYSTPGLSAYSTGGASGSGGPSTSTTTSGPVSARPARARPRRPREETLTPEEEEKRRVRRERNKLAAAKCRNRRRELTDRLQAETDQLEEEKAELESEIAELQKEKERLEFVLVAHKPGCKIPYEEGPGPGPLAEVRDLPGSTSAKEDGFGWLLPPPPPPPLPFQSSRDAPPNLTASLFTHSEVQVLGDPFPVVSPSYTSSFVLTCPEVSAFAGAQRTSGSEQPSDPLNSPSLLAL
DNA FID counter: displaces DNA intercalator in HCV helicase counter-screen. DNA fluorescent intercalator displacement, fluorescence. inhibition, % at 7.9 µM. 290,000 compounds, 0.17% hits. AID 1845; in the data active = inhibition above about 37%;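 also: 0% = vehicle and 100% = reference compound; higher means more ethidium bromide displaced from hairpin DNA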
MEKK3 PB1 HTS: modulators (inhibitors or enhancers) of MEK5 binding to human MEKK3 PB1 domain; Q99759; bead-based flow cytometry, Alexa488-MEK5 binding to MEKK3; actives lie on both sides; 0 = blocked by unlabeled MEK5, 100 = vehicle; binding response (% of control), % at 10 µM; 290,000 compounds, 1.4% hits; AID 1529;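 active = binding response more than 3 SD above or below the average of its plate-row segment, actives on both sides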;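 also: Alexa488 bead fluorescence after subtracting the streptavidin-only scavenger bead signal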
MEKK2 mut-MEK5: signal of MEK5 binding to mutant human MEKK2 PB1 domain; bead flow cytometry, Alexa488-MEK5 binding to MEKK2 mutant; percent response, % at 10 µM; 290,000 compounds, 0.35% hits; AID 1530; in the data active = percent response above about 24%, passing the limit was not always enough
MEKK2 WT-MEK5: raises or lowers MEK5 binding to wildtype human MEKK2 PB1 domain | Q9Y2U5 | bead flow cytometry, Alexa488-MEK5 binding to MEKK2 WT; actives lie on both sides | binding response (% of control), % at 10 µM | 290,000 compounds, 1.1% hits; in the data active = binding response below about 67% or above about 130%
dFosB act-2: enhances mouse delta FosB homodimer binding to DNA. purified delta FosB, TAMRA-CDK5 oligo fluorescence polarization; normalised: neutral wells 0, positive control 100. activation, % at 24.9 µM. shares compounds with dFosB act-1. 2,400 tested, under 10 active;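 active = highest replicate activation at or above 34% and every replicate reaching that threshold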;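 also: higher polarization means more probe DNA bound by delta FosB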
Numbers without * were called inactive.

For CCOc1cc(/C=N/N=C(/N)c2nonc2N)cc(Br)c1OCc1ccc(Cl)cc1 the results were dFosB act-1 34.1*, DNA FID counter -0.5, MEKK3 PB1 HTS 96.0, MEKK2 mut-MEK5 -4.0, MEKK2 WT-MEK5 90.0 and dFosB act-2 0.5.
Screening CCOC(=O)c1cc(-c2ccccc2)sc1NC(=O)COC(=O)c1cccc(S(N)(=O)=O)c1 returned dFosB act-1 24.2*, DNA FID counter 4.6, MEKK3 PB1 HTS 101.0, MEKK2 mut-MEK5 -3.0, MEKK2 WT-MEK5 89.0 and dFosB act-2 -1.8.
For CCN(CC)S(=O)(=O)c1ccc(/C=C/C(=O)OCC(=O)Nc2ccc(S(N)(=O)=O)cc2)cc1 the results were dFosB act-1 116.2*, DNA FID counter -10.7, MEKK3 PB1 HTS 77.0, MEKK2 mut-MEK5 -6.0, MEKK2 WT-MEK5 85.0 and dFosB act-2 5.5.
O=C(N/N=C/c1ccccc1Br)c1ccc(CSc2cccc3cccnc23)cc1 was read as dFosB act-1 27.8*, DNA FID counter -12.2, MEKK3 PB1 HTS 105.0, MEKK2 mut-MEK5 -5.0, MEKK2 WT-MEK5 95.0 and dFosB act-2 5.6.
Screening COC(=O)CSc1nc(C)c(Oc2ccccc2)c(=O)[nH]1 returned dFosB act-1 1.9, DNA FID counter -5.4, MEKK3 PB1 HTS 114.0, MEKK2 mut-MEK5 14.0 and MEKK2 WT-MEK5 119.0.
`COc1ccccc1N1CCN(S(=O)(=O)c2ccccc2)CC1` gave dFosB act-1 -3.2, DNA FID counter -9.2, MEKK3 PB1 HTS 94.0, MEKK2 mut-MEK5 -4.0 and MEKK2 WT-MEK5 96.0.
O=C(Nc1ccc(S(=O)(=O)Nc2cnc3ccccc3n2)cc1)c1ccc(F)cc1 was read as dFosB act-1 -2.5.
Screening O=C(/C=C/c1ccccc1)Nc1nc(-c2ccncc2)cs1 returned dFosB act-1 16.7*, DNA FID counter -3.0, MEKK3 PB1 HTS 112.0, MEKK2 mut-MEK5 -1.0, MEKK2 WT-MEK5 101.0 and dFosB act-2 -8.9.
For CS(=O)(=O)N(CC(=O)NCc1ccccc1)C1CCCCC1 the results were dFosB act-1 -5.2, DNA FID counter -10.0, MEKK3 PB1 HTS 103.0, MEKK2 mut-MEK5 3.0 and MEKK2 WT-MEK5 105.0.
Screening Cc1sc2c(c1C)c(=O)n(-c1cccc(C(F)(F)F)c1)c(=O)n2CC(=O)NCc1ccco1 returned dFosB act-1 56.9*, DNA FID counter -2.9, MEKK3 PB1 HTS 98.0, MEKK2 mut-MEK5 0.0, MEKK2 WT-MEK5 104.0 and dFosB act-2 0.7.
O=C(Nc1ccccc1)Nc1snnc1C(=O)Nc1cccc(O)c1 was read as dFosB act-1 57.3*, DNA FID counter -9.0, MEKK3 PB1 HTS 100.0, MEKK2 mut-MEK5 -3.0, MEKK2 WT-MEK5 96.0 and dFosB act-2 1.2.
For COc1cc(/C=C(/NC(=O)c2ccccc2)C(=O)N2CCOCC2)c([N+](=O)[O-])cc1OC the results were dFosB act-1 0.4, DNA FID counter -15.7, MEKK3 PB1 HTS 103.0, MEKK2 mut-MEK5 2.0 and MEKK2 WT-MEK5 102.0.
`NS(=O)(=O)c1ccc(N/N=C/c2cn(-c3ccccc3)nc2-c2ccccc2)c([N+](=O)[O-])c1` gave dFosB act-1 -7.4, DNA FID counter -1.3, MEKK3 PB1 HTS 102.0, MEKK2 mut-MEK5 0.0 and MEKK2 WT-MEK5 96.0.
For O=C(Nc1cccc(Cl)c1)c1ccc2c(c1)SC1=NS(=O)(=O)CCN12 the results were dFosB act-1 26.4*, DNA FID counter 2.6, MEKK3 PB1 HTS 85.0, MEKK2 mut-MEK5 -16.0, MEKK2 WT-MEK5 82.0 and dFosB act-2 -0.6.
O=C(Cn1c2ccccc2c(=O)c2ccccc21)Nc1ccccc1F was read as dFosB act-1 37.5*, DNA FID counter -2.6, MEKK3 PB1 HTS 100.0, MEKK2 mut-MEK5 -7.0, MEKK2 WT-MEK5 88.0 and dFosB act-2 -2.4.
Screening O=C(Oc1ccc(/C=N/NC(=O)c2ccccn2)cc1)c1cccc(Br)c1 returned dFosB act-1 19.0*, DNA FID counter -11.3, MEKK3 PB1 HTS 104.0, MEKK2 mut-MEK5 2.0, MEKK2 WT-MEK5 106.0 and dFosB act-2 4.2.
`CCOc1ccc2[nH]c3c(NCCN(CC)CC)ncnc3c2c1` gave dFosB act-1 -5.4, DNA FID counter 20.5, MEKK3 PB1 HTS 108.0, MEKK2 mut-MEK5 14.0 and MEKK2 WT-MEK5 120.0.
Screening C=CC[N+]1(CC=C)CCOCC1 returned dFosB act-1 3.7, DNA FID counter -0.2, MEKK3 PB1 HTS 100.0, MEKK2 mut-MEK5 2.0 and MEKK2 WT-MEK5 107.0.
Screening C/C(=N\NC(=O)CSCc1ccc(Cl)cc1)c1ccc(NC(=O)c2ccccc2)cc1 returned dFosB act-1 -8.9 and DNA FID counter 0.0.
Screening CCOc1ccc(NS(=O)(=O)c2ccc(C(=O)NCC(c3ccc(OC)cc3)N3CCCC3)cc2)cc1 (configuration not stated) returned dFosB act-1 24.0* and dFosB act-2 5.6.
For N#C/C(=C\c1cn(Cc2cccc(F)c2)c2ccccc12)C(=O)NCc1ccco1 the results were dFosB act-1 37.2*, DNA FID counter -12.9, MEKK3 PB1 HTS 88.0, MEKK2 mut-MEK5 -1.0, MEKK2 WT-MEK5 85.0 and dFosB act-2 4.8.
For CC(NC(=O)c1cccs1)C(S)c1ccccc1 (configuration not stated) the results were dFosB act-1 -6.9, DNA FID counter -13.9, MEKK3 PB1 HTS 98.0, MEKK2 mut-MEK5 -2.0 and MEKK2 WT-MEK5 95.0.
Screening CCNC(=S)Nc1ccccc1-c1ccccc1 returned dFosB act-1 2.4, DNA FID counter 1.8, MEKK3 PB1 HTS 94.0, MEKK2 mut-MEK5 -2.0 and MEKK2 WT-MEK5 96.0.
O=C(COC(=O)/C=C/c1ccc(Cl)cc1)Nc1ccc2[nH]c(=O)[nH]c2c1 was read as dFosB act-1 21.5* and dFosB act-2 0.0.
For CC(=O)c1sc(NC(=O)c2oc3ccc(F)cc3c2C)nc1C the results were dFosB act-1 59.2* and dFosB act-2 -8.2.
`N/C(=N\OC(=O)COc1ccc(Cl)cc1Cl)c1cccnc1` gave dFosB act-1 24.3*, DNA FID counter -5.0, MEKK3 PB1 HTS 97.0, MEKK2 mut-MEK5 -1.0, MEKK2 WT-MEK5 100.0 and dFosB act-2 -4.0.
